This is one part of a sample in which hits are shown more often than they occur.
L3MBTL1 inh: qHTS Assay for the Inhibitors of L3MBTL1; 230,000 tested, 0.66% active; AlphaScreen L3MBTL1–H3K9me1 peptide binding; Potency, µM (titrated, usually from 57.1 µM), for inactives: at the top dose activity, negative = inhibition, actives largely listed as inhibitors; note: nearly all actives have a fitted effect of over 60% in size
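Displacement of a biotinylated histone H3(1-15) peptide monomethylated at Lys9 (75 nM) from L3MBTL1 (50 nM) was measured by AlphaScreen after a 30 min room-temperature compound incubation; cefsulodin titration served as intraplate control.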
APE1 inh: qHTS Assay for Inhibitors of the Human Apurinic/apyrimidinic Endonuclease 1 (APE1). DNA repair nuclease/redox regulator APEX1 (Homo sapiens), P27695. Potency, µM (series often up to 65.8 µM), without a hit: at the top dose activity change, negative = inhibition, most hits filed as inhibitors. recombinant APE1, TAMRA/BHQ-2 abasic DNA cleavage fluorescence. 350,000 tested, 0.35% active;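 note: plate controls were vehicle for no effect and reference inhibitor for full effect; nearly all actives have a fitted effect of over 55% in size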
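0.75 nM APE1 + cpd, 15 min RT; start w/ 50 nM TAMRA/BHQ-2 THF-abasic dsDNA; kinetic fluor 525/598 nm ×3 reads @60 s; Δ(read3−read1); normalized to DMSO and NSC13755 control wells.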
JMJD2E inh: qHTS Assay for Inhibitors of Human Jumonji Domain Containing 2E (JMJD2E); Potency, µM (highest dose often 57.1 µM), inactives show at the top dose activity change, negative = inhibition, most hits filed as inhibitors; JMJD2E catalytic domain, FDH-coupled NADH fluorescence (FDH is formaldehyde dehydrogenase); 230,000 tested, 1.6% active; active = well fitted inhibition curve with a large enough effect, not every such curve was filed as active; inconclusive = small, poorly fitted or top-dose-only effect, or another doubt; inactive = no such curve, though single readings can be large or run the other way;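 note: 0% = wells with enzyme and -100% = buffer wells without enzyme; nearly all actives have a fitted effect of over 50% in size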
BLM helicase inh: qHTS Assay for Inhibitors of Bloom's syndrome helicase (BLM); RecQ-like DNA helicase BLM (Homo sapiens), P54132; recombinant BLM DNA unwinding, fluorescence dequenching; Potency, µM (series often up to 56.1 µM), inactives show at the top dose activity change, negative = inhibition, actives largely listed as inhibitors; 350,000 tested, 0.2% active; AID 2528, 2010;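 note: plate controls were vehicle for no effect and no enzyme for full effect; nearly all actives have a fitted effect of over 35% in size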
RECQ1 inh: qHTS Assay for Inhibitors of RecQ-Like Dna Helicase 1 (RECQ1); AID 2549, 2010; RECQ1 DNA unwinding, red fluorescence kinetic read; 240,000 tested, 0.54% active; Potency, µM (series often up to 57.3 µM), for the others: top-dose activity, negative = inhibition, most hits filed as inhibitors;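 note: plate controls were vehicle for no effect and no enzyme for full effect; nearly all actives have a fitted effect of over 30% in size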
Target sequence (P46063 whole entry, looked up): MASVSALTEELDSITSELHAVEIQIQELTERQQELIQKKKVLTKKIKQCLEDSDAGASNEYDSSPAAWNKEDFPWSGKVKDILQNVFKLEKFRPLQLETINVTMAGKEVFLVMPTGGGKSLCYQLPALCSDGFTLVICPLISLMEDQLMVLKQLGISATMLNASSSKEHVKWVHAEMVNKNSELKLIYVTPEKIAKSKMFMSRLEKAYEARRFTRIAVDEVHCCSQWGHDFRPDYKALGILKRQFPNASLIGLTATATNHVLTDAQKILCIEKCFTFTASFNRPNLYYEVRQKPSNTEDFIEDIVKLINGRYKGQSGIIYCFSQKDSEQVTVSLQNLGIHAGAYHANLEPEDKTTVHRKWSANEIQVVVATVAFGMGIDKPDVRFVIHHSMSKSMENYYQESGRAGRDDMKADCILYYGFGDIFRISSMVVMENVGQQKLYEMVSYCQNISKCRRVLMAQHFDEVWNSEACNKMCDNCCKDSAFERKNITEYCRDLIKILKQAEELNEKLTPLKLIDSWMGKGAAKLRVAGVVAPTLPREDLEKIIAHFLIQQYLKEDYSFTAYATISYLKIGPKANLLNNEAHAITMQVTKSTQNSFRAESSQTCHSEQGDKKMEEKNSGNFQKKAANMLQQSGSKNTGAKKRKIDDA
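RECQ1T1 50 nM; forked duplex (20 bp + 30-nt ss tails) 200 nM, ATP 2 mM final; pH 8.0, 2 mM MgCl2, 2.5 ug/ml poly(dI-dC); 15 min compound preincubation; discontinuous kinetic read over 2 h at RT.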
KAT2A inh: qHTS Assay for Inhibitors of GCN5L2 | GCN5L2 HAT assay, ThioGlo1 CoA-SH fluorescence | Potency, µM (highest dose often 58.9 µM), without a hit: top-dose activity change, negative = inhibition, most hits filed as inhibitors | 390,000 tested, 0.21% active
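Free CoA generated was detected with ThioGlo1 (50uM) fluorescence at Ex340nm/Em540nm, read immediately and after 20 min at room temperature. Enzyme, 20 nM in HEPES pH 7.5 buffer, saw compounds 15 min before adding 75uM H3(1-25) peptide and 70uM acetyl-CoA.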
Active calls of the source: *; [ ] = dose if it differs, or a comment. Unless noted, calls come from the whole dose curve; as a rule, active = well fitted curve in the direction sought with a large enough effect; inconclusive = small, poorly fitted or top-dose-only effect, or another doubt; inactive = no such curve, though single readings can be large; an effect the other way counts as inactive or inconclusive. Unless noted, % is set by controls: 0 for no effect and ±100 for the full control effect; potency is the fitted concentration of half-maximal effect.

For O=C(NCC1CCCO1)c1cc(-c2ccco2)nc2ccccc12 (centres undefined) the results were L3MBTL1 inh inconclusive, APE1 inh inconclusive, JMJD2E inh inconclusive, BLM helicase inh -14%, RECQ1 inh -4% and KAT2A inh inconclusive.
`O=C(N/N=C/c1cc2c3c(c1O)CCCN3CCC2)c1ccccc1O` gave L3MBTL1 inh inconclusive, APE1 inh -4%, JMJD2E inh 32µM*, BLM helicase inh -22%, RECQ1 inh -9% and KAT2A inh -12%.
`CC1(C)C2CCC1(C)C(OCC[N+](C)(C)CC(=O)OC1CCCCC1)C2` (centres undefined) gave L3MBTL1 inh 22%, APE1 inh 6%, JMJD2E inh 2%, BLM helicase inh -3%, RECQ1 inh -9% and KAT2A inh 39%.
Screening CCOC(=O)c1ccc(NC(=S)N(CCCN2CCCC2)Cc2ccco2)cc1 returned L3MBTL1 inh 35µM*, APE1 inh 1%, JMJD2E inh 7%, BLM helicase inh -2%, RECQ1 inh 1% and KAT2A inh 8%.
For CCc1cc(C(=O)Cc2cnn(-c3ccccc3)c2)c(O)cc1O the results were L3MBTL1 inh -14%, APE1 inh 0%, JMJD2E inh inconclusive, BLM helicase inh -12%, RECQ1 inh 1% and KAT2A inh -28%.
`Oc1c(Br)cc(Br)cc1/C=N/NC(=S)N[C@H]1CC2C=CC1C2` (some centres undefined) gave L3MBTL1 inh -70%, APE1 inh -3%, JMJD2E inh 8.9µM*, BLM helicase inh -20%, RECQ1 inh -24% and KAT2A inh -21%.
Screening CCN(CC)c1ccc2c(-c3ccc(S(=O)(=O)O)cc3S(=O)(=O)[O-])c3ccc(=[N+](CC)CC)cc-3oc2c1 returned APE1 inh 27µM*, BLM helicase inh 25µM* and KAT2A inh inconclusive.
Screening Cc1ccc(OC(C)C(=O)N(Cc2cccs2)C2CCS(=O)(=O)C2)cc1C (centres undefined) returned L3MBTL1 inh 6%, APE1 inh -2%, JMJD2E inh -1%, BLM helicase inh -5%, RECQ1 inh inactive and KAT2A inh -4%.
For C=CCNC(=O)c1cc([N+](=O)[O-])cc2c(=O)[nH]c(Nc3ccc(Cl)c(Cl)c3)nc12 the results were APE1 inh 7.9µM*, JMJD2E inh -12%, BLM helicase inh -19% and RECQ1 inh 7.1µM*.
Screening CN1C2CCC1/C(=C/c1cccn1C)C(=O)/C2=C\c1cccn1C returned L3MBTL1 inh 4.5µM*, APE1 inh -3%, JMJD2E inh -3%, BLM helicase inh -10%, RECQ1 inh -8% and KAT2A inh -4%.
For CCCCCCCC#Cc1ccccc1C(NC(=O)OC)C(C(=O)OC)C(=O)OC (centres undefined) the results were APE1 inh inconclusive, BLM helicase inh -6%[12.4 µM] and RECQ1 inh inactive[11.5 µM].
For O=C(N/N=C/c1cccnc1)c1cccc(NC(=O)c2cccc(Br)c2)c1 the results were APE1 inh -6%[12.4 µM], BLM helicase inh -4% and KAT2A inh -13%.
`Cc1ccc(OCCN2CCN(CC(O)Cn3c4ccccc4c4ccccc43)CC2)cc1` (centres undefined) gave L3MBTL1 inh inconclusive, APE1 inh -3%, JMJD2E inh 8.9µM*, BLM helicase inh 0%, RECQ1 inh -5% and KAT2A inh -10%.
`O=C(C[C@@H]1C/C=C\C[C@H](Cc2ccc(F)cc2)C(=O)OC[C@@H](Cc2c[nH]c3ccccc23)NC1=O)NCCO` gave L3MBTL1 inh -7%, APE1 inh 12µM* and KAT2A inh 0%.
Fc1ccc(C2NCCn3cccc32)cc1 (centres undefined) was read as L3MBTL1 inh -8%, APE1 inh -5%, JMJD2E inh 20µM*, BLM helicase inh -1%, RECQ1 inh inactive and KAT2A inh inconclusive.
CN(C)c1ccc(CC2C(=O)Nc3ccccc32)cc1 (centres undefined) was read as L3MBTL1 inh inconclusive, APE1 inh 1%, JMJD2E inh 3.2µM*, BLM helicase inh -4%, RECQ1 inh -7% and KAT2A inh 2%.
O=C(CC1SC2=NCCN2C1=O)Nc1ccc(Br)cc1 (centres undefined) was read as L3MBTL1 inh 6%, APE1 inh 10%, JMJD2E inh 6%, BLM helicase inh 1%, RECQ1 inh -2% and KAT2A inh 2%.
`O=C1NN(c2ccccc2)C(=O)/C1=C\c1ccc(-c2cc([N+](=O)[O-])ccc2O)o1` gave L3MBTL1 inh inconclusive, APE1 inh 6%, JMJD2E inh inconclusive, BLM helicase inh -6%, RECQ1 inh 28µM* and KAT2A inh -16%.
For CCOc1ccc(N2CSC3=C(C#N)C(c4ccco4)CC(=O)N3C2)cc1 (centres undefined) the results were APE1 inh 32µM*, JMJD2E inh inconclusive, BLM helicase inh inconclusive, RECQ1 inh inconclusive and KAT2A inh inconclusive.
For Cc1cccc(NC(=O)CNC(=O)Cn2ncc(Cl)c(Cl)c2=O)c1C the results were L3MBTL1 inh 32µM*, APE1 inh inconclusive and KAT2A inh -25%.
For CC1=C(C)C[C@@]23CCCN2C(=O)CCC[C@H]3C1 the results were APE1 inh 1%[120 µM], BLM helicase inh -1%[120 µM], RECQ1 inh 0%[126 µM] and KAT2A inh 10%[135 µM].
`C/C(=N\NC(=O)c1cccc(N/N=C(\C)c2cc(O)ccc2O)c1)c1cc(O)ccc1O` gave L3MBTL1 inh 28µM*, APE1 inh -6%, JMJD2E inh 25µM*, BLM helicase inh -15%, RECQ1 inh 27% and KAT2A inh 0%.
For Cc1nc(C)c(C(=O)N/N=C/c2cc(Br)ccc2O)s1 the results were APE1 inh 7%, JMJD2E inh 22µM*, BLM helicase inh -3%, RECQ1 inh 7% and KAT2A inh 32%.
Screening CCN(CC)c1ccc2cc(C(=O)Nc3cccnc3N3CCOCC3)c(=O)oc2c1 returned L3MBTL1 inh -1%, APE1 inh 13%, JMJD2E inh -3%, BLM helicase inh -6%, RECQ1 inh -1% and KAT2A inh -4%.

High-throughput results from PubChem BioAssay.
